The text below walks through data of PubChem BioAssay (Tox21).

The nature of assay [1]: qHTS assay to test for compound auto fluorescence at 535 nm (green) in HEK293 cells (AID 720680).
The nature of assay [2]: qHTS assay to test for compound auto fluorescence at 460 nm (blue) in HEK293 cell free culture (AID 720681). The gist of the method:
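Blue fluorescence (Ex 405/Em 460 nm, triamterene-equivalent) was read immediately after pin transfer of compound or DMSO into medium (DMEM, 10% FBS) without cells.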
For orientation: Quantitative high-throughput screening tests each substance at several concentrations.

Assay [3] in a line: qHTS assay to test for compound auto fluorescence at 535 nm (green) in HEK293 cell free culture (AID 720682). The gist of the method:
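Compounds were pin-transferred into cell-free DMEM with 10% FBS, and green fluorescence was read at excitation 485 nm and emission 535 nm. Intensities were expressed as fluorescein-equivalent values.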

Assay [4] in a line: qHTS assay to test for compound auto fluorescence at 590 nm (red) in HEK293 cell free culture (AID 720683). Put shortly: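 Red-channel autofluorescence of compounds in culture medium (DMEM, 10% FBS), no cells, measured at 540/590 nm. Rose Bengal sodium is the reference fluorophore for equivalence.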
Assay [5] in a line: qHTS assay to test for compound auto fluorescence at 590 nm (red) in HepG2 cell free culture (AID 720684). The gist of the method: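 No cells present: MEM + 10% FBS only. Compound pinned in, red label read (540/590 nm). Activity = fluorescence equivalent to Rose Bengal sodium.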
A short description of assay [6]: qHTS assay to test for compound auto fluorescence at 460 nm (blue) in HepG2 cell free culture (AID 720685). Put shortly: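 Cell-free plates of MEM plus 10% FBS received 23 nL compound or DMSO vehicle; blue-channel (405/460 nm) intensity scored against triamterene as reference fluorophore.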
Assay [7] in a line: qHTS assay to test for compound auto fluorescence at 535 nm (green) in HepG2 cell free culture (AID 720686).
Assay [8] is described as follows: qHTS assay to test for compound auto fluorescence at 460 nm (blue) in HepG2 cells (AID 720687). The gist of the method:
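Blue-channel autofluorescence (Ex/Em 405/460 nm, triamterene-equivalent) was measured after 1 hr compound exposure at 37 C, 5% CO2. Cells were HepG2, plated overnight at 37 C in MEM plus 10% FBS.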

Assay [9] is described as follows: qHTS assay to identify small molecule antagonists of the glucocorticoid receptor (GR) signaling pathway - cell viability counter screen (AID 720693). Further: nearly all actives have a fitted effect of over 55% in size.
Assay [10] can be described thus: qHTS assay for identifying genotoxic compounds that show differential cytotoxicity against isogenic chicken DT40 cell lines with known DNA damage response pathways - Rev3 mutant cell line (AID 743014). Further: nearly all actives have a fitted effect of over 55% in size. Further: potency means the concentration at half of the fitted maximal effect.
A short description of assay [11]: qHTS assay to identify small molecule antagonists of the androgen receptor (AR) signaling pathway - cell viability counter screen (AID 743033; further: nearly all actives have a fitted effect of over 45% in size).
Assay [12] can be described thus: qHTS assay to identify small molecule antagonists of the androgen receptor (AR) signaling pathway using the MDA cell line - cell viability counter screen (AID 743041; further: nearly all actives have a fitted effect of over 45% in size). The gist of the method: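 Using the breast carcinoma line MDA-kb2 AR-luc, test chemicals were co-incubated with R1881 for 16 h; CellTiter-Fluor reagent, added at 15.5 h, provided a fluorescence measure of live cells.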

The nature of assay [13]: qHTS assay to identify small molecule antagonists of the thyroid receptor (TR) signaling pathway - cell viability counter screen (AID 743064). Further: nearly all actives have a fitted effect of over 50% in size. The gist of the method: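 In-well cytotoxicity read by CellTiter-Fluor (30 min, 37 C) following 23.5 h exposure of GH3 cells bearing a TRE-luciferase sensor. Compounds were added alongside 1 nM (final) T3 to drive TR transactivation.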

The nature of assay [14]: qHTS assay for identifying genotoxic compounds that show differential cytotoxicity against isogenic chicken DT40 cell lines with known DNA damage response pathways - wild type cell line (AID 743012). Further: nearly all actives have a fitted effect of over 60% in size. Further: potency means the concentration at half of the fitted maximal effect. The gist of the method:
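Viability by ATP luminescence (CellTiter-Glo, 30 min RT) after 40 h compound treatment at 37 C/5% CO2, using 300 parental DNA repair-proficient DT40 cells per well.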

Assay [15] in a line: qHTS assay for identifying genotoxic compounds that show differential cytotoxicity against isogenic chicken DT40 cell lines with known DNA damage response pathways - Rad54/Ku70 mutant cell line (AID 743015). Further: nearly all actives have a fitted effect of over 60% in size. Further: potency means the concentration at half of the fitted maximal effect.
Assay [16] addresses Glucocorticoid receptor (Homo sapiens) (UniProt P04150). As to the kind of experiment: qHTS assay to identify small molecule agonists of the glucocorticoid receptor (GR) signaling pathway (AID 720691; active means well fitted activation curve with a large enough effect in the signal ratio in the repeat runs, not every such curve was filed as active; the % refers to the signal ratio). Put shortly:
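Agonist-mode qHTS in HeLa cells stably expressing a glucocorticoid-response-element beta-lactamase reporter. Fluorescence intensity read with FRET substrate (2 h, room temperature) after 18 h compound treatment at 37 C.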

Assay [17] has the same target. As to the kind of experiment: qHTS assay to identify small molecule antagonists of the glucocorticoid receptor (GR) signaling pathway (AID 720692; active means well fitted inhibition curve with a large enough effect in the signal ratio in the repeat runs, not every such curve was filed as active; the % refers to the signal ratio). The gist of the method:
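Inhibition of dexamethasone-driven (5 nM final) beta-lactamase expression was measured in GRE-reporter HeLa cells over 18 h at 37C. Fluorescence was read after 2 h with the B/G FRET substrate at room temperature.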

The target in assay [18] is Androgen receptor (Homo sapiens) (UniProt P10275). As to the kind of experiment: qHTS assay to identify small molecule agonists of the androgen receptor (AR) signaling pathway (AID 743036; active means well fitted activation curve with a large enough effect in the signal ratio in the repeat runs, with a control signal flat, not every such curve was filed as active; the % refers to the signal ratio). The gist of the method:
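Activation was read as beta-lactamase FRET signal from LiveBLAzer B/G substrate, added for 2 h at room temperature. Before that, GeneBLAzer AR-UAS-bla GripTite (HEK293) cells had 16 h compound exposure at 37C.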

For assay [19] the target is unchanged. In words: qHTS assay to identify small molecule agonists of the androgen receptor (AR) signaling pathway using the MDA cell line (AID 743040; further: nearly all actives have a fitted effect of over 20% in size). The gist of the method: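 Stable MMTV-luciferase reporter in MDA-kb2 cells; note the promoter carries GR as well as AR response elements. 16 h compound treatment, 37C, 0% CO2; ONE-Glo luminescence endpoint.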
The target is the same in assay [20]. In words: qHTS assay to identify small molecule antagonists of the androgen receptor (AR) signaling pathway (AID 743035; active means well fitted inhibition curve with a large enough effect in the signal ratio in the repeat runs, not every such curve was filed as active; the % refers to the signal ratio). The gist of the method: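 Antagonist mode: AR-bla HEK293 cells co-treated with test compounds and agonist R1881 for 16 h at 37C, 5% CO2. Beta-lactamase activity read as FRET fluorescence after 2 h room-temperature substrate loading.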

Records with an inconclusive call do not appear. Active and inactive are the calls of the source. Unless noted, the call rests on the fitted dose curve; in most records, active means well fitted curve in the direction sought with a large enough effect in the repeat runs; inconclusive means weak or mixed curves; inactive means no such curve, though single readings can be large; an effect the other way counts as inactive or inconclusive.

Chain of Glucocorticoid receptor (Homo sapiens) (P04150 whole entry, looked up): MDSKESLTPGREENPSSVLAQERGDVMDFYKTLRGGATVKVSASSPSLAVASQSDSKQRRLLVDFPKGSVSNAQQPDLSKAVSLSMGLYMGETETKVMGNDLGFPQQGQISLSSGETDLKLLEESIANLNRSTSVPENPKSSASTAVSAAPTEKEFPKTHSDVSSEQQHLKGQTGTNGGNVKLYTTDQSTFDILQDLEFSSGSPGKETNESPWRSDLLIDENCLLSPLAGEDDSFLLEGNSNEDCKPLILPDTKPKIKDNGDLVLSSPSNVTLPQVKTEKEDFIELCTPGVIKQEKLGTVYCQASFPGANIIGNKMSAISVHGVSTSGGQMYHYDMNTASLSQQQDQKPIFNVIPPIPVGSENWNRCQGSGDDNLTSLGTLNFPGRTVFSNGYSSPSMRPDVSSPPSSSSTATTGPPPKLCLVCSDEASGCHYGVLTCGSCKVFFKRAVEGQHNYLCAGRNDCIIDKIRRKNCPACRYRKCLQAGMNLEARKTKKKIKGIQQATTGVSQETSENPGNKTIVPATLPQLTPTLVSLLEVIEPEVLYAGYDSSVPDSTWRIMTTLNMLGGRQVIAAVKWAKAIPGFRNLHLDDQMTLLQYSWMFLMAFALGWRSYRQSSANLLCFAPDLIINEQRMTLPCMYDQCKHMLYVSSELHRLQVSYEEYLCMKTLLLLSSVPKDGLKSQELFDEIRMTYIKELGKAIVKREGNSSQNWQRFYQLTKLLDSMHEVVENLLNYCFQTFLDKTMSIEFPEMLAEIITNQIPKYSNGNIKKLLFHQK
Chain of Androgen receptor (Homo sapiens) (P10275 whole entry, looked up): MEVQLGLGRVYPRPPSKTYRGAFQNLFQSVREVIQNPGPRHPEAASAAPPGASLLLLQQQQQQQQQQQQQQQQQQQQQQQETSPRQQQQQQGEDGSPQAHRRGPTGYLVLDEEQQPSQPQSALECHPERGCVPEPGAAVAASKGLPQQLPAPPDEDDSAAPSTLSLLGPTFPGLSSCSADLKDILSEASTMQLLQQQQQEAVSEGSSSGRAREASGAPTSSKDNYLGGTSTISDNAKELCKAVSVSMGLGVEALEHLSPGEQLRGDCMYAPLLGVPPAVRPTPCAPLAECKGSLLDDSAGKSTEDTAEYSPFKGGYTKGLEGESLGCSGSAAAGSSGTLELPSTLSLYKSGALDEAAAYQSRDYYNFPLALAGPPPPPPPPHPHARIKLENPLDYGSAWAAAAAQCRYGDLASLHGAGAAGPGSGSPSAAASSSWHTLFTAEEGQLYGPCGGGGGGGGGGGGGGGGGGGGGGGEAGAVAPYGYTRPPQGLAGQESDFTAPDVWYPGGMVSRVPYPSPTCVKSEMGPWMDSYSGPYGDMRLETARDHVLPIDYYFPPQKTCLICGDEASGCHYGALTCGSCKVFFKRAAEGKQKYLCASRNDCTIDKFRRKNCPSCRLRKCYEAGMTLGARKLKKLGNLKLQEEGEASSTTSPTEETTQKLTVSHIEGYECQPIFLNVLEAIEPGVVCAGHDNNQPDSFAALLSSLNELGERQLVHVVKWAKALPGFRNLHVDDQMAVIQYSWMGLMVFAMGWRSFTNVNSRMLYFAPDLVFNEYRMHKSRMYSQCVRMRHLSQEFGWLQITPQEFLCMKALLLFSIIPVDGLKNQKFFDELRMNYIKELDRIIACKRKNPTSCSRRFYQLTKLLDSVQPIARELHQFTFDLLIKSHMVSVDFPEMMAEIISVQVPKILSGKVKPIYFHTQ

Turning to `CSc1nc(N=[N+]=[N-])nc(NC(C)C)n1`, the outcome in assay [1], in assay [2], in assay [3], in assay [4], in assay [5] and in assay [6] was inactive. Besides, the call in assay [7] and in assay [8] was inactive. Also, the Potency entry in assay [9], in assay [11], in [12] and in [13] was “inactive” in each case. In addition, the Potency in assay [10] is 61.1 µM (active).
For `CC1(C(=O)Nc2ccc(O)c(Cl)c2Cl)CCCCC1`, the compound was called inactive in [1], in assay [2], in [3], in assay [4], in assay [5] and in assay [6]. Moreover, the compound was called inactive in assay [7]. In addition, the Potency in assay [14] is 68.6 µM (active); in [10], 61.1 µM (active); in assay [15], 61.1 µM (active). In addition, the Potency entry in assay [11] and in [12] was “inactive” throughout.
In the case of `CC1(C)CON(Cc2ccccc2Cl)C1=O`, the call in assay [1], in [2], in assay [4], in assay [5], in [6] and in assay [7] was inactive. The call in assay [8] was inactive. The Potency result in [9], in assay [11], in assay [12] and in assay [13] was “inactive” each time. The Potency in assay [10] is 68.6 µM (active).
For `CCOP(=S)(OCC)SCSP(=S)(OCC)OCC`, the compound was called inactive in assay [1], in [2], in assay [4], in assay [5], in [6] and in [7]. For the same compound, the result in [16] was inactive. Besides, the Potency result in assay [17], in [9], in [11], in assay [12] and in assay [13] was “inactive” each time. The figures for the Potency in [14], in assay [10] and in [15] were 54.5 µM (active), 61.1 µM (active) and 61.1 µM (active), respectively.
As to `O=C(Nc1ccccc1)N(Cc1ccc(Cl)cc1)C1CCCC1`, the call in assay [1], in assay [2], in [4], in assay [5], in assay [6] and in [7] was inactive. In addition, the outcome in assay [8] and in assay [16] was inactive. For the same compound, the Potency result in [9], in assay [11] and in assay [12] was “inactive” each time. The Potency in assay [14] is 3.86 µM (active); in assay [10], 0.611 µM (active); in [15], 1.54 µM (active).
Take `CN1C[C@@H](NS(=O)(=O)N(C)C)C[C@@H]2c3cccc4c3c(cn4C)C[C@H]21`: the result in assay [1], in [2], in assay [4], in [5], in [6] and in assay [7] was inactive. Also, the compound was classed as inactive in assay [8] and in assay [16]. The Potency result in assay [17], in assay [9], in assay [11] and in [12] was “inactive” in each case. Moreover, in [14], the Potency is 21.1 µM (active).
As for `CCOC(=O)NC(=S)Nc1ccccc1NC(=S)NC(=O)OCC`, the compound was classed as inactive in assay [1], in assay [2], in assay [4], in [5], in [6] and in assay [7]. The result in [8] and in assay [16] was inactive. The Potency entry in [9], in assay [11], in assay [12] and in assay [13] was “inactive” each time. Also, the Potency in assay [14] is 61.1 µM (active); in assay [10], 30.6 µM (active); in [15], 48.6 µM (active).
Take `O=C(Nc1ccccc1)c1ccccc1I`: the outcome in [1], in assay [2], in assay [4], in assay [5], in [6] and in [7] was inactive. In addition, the call in assay [16] and in assay [18] was inactive. For the same compound, the Potency entry in [17], in assay [9], in assay [11], in [19] and in [12] was “inactive” in each case. The Potency is 48.6 µM (active) in assay [14], 27.3 µM (active) in assay [10] and 61.1 µM (active) in assay [15].
In the case of `CC1(C)COP(Oc2ccccc2)OC1`, the call in assay [2], in assay [3], in [4], in assay [5], in assay [6] and in [7] was inactive. Also, the compound was classed as inactive in [8], in assay [16] and in [18]. The Potency result in assay [17], in [9], in assay [14], in assay [10], in assay [15] and in [11] was “inactive” each time. In addition, the Potency result in assay [20], in assay [19], in assay [12] and in assay [13] was “inactive” each time.
